Assay results: PubChem BioAssay (NCI)
Compounds without any hit were thinned out: in the full panel of roughly 79,000, 15% have a hit. A number with no mark means an inactive call. Calls of active or inactive are those of the source. Rule as the data show it: active = growth inhibition above about 70%; inactive = the rest.

Legend:
[1] = NCI Yeast Anticancer Drug Screen. Data for the rad50 strain (AID 155);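 also: 0% = growth of vehicle-only cultures of the same strain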; details: S. cerevisiae rad50 strain growth inhibition, stronger effect = higher value
Procedure, shortened: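 Inhibition values express reduced yeast growth in compound-treated cultures relative to vehicle-treated controls.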

[2] = NCI Yeast Anticancer Drug Screen. Data for the mec2-1 strain (AID 157); details: S. cerevisiae mec2-1 strain, stronger effect = higher value
Procedure, shortened: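 Readout is yeast growth inhibition, normalised to vehicle-treated controls, in the mec2-1 strain exposed to compound.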

[3] = NCI Yeast Anticancer Drug Screen. Data for the sgs1 mgt1 strain (AID 161);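 also: 0% = growth of cultures given vehicle only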; details: S. cerevisiae sgs1 mgt1 strain, stronger effect = higher value
Procedure, shortened: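 This yeast growth screen uses a strain with defined DNA-repair lesions; compound-treated growth is compared with vehicle-treated growth.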

[4] = NCI Yeast Anticancer Drug Screen. Data for the cln2 rad14 strain (AID 165);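 also: 0% = growth equal to vehicle treated cultures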; details: S. cerevisiae cln2 rad14 strain, stronger effect = higher value
Procedure, shortened: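 Relative to vehicle controls, growth inhibition of compound-treated cln2 rad14 yeast was recorded.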

[5] = NCI Yeast Anticancer Drug Screen. Data for the bub3 strain (AID 167); details: S. cerevisiae bub3 mutant strain, stronger effect = higher value
Procedure, shortened: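 Steps: expose the mutant yeast strain to compound; grow alongside vehicle-treated cultures; measure growth; express inhibition against the vehicle cultures.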

[6] = NCI Yeast Anticancer Drug Screen. Data for the mlh1 rad18 strain (AID 175); details: S. cerevisiae mlh1 rad18 strain growth inhibition, stronger effect = higher value
Procedure, shortened: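 Test agents were incubated with a yeast strain of defined genotype (DNA damage repair defect). Inhibition of growth was derived by comparison with vehicle-exposed cultures.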

[7] = at 5.0 µM (retest, dose inferred, filed as 0.5)
[8] = at 50.0 µM (retest, dose inferred, filed as 5.0)

| Compound | growth inhibition [1, 7] | growth inhibition [1, 8] | growth inhibition ([1]; at 50.0 µM) | growth inhibition [2, 7] | growth inhibition [2, 8] | growth inhibition ([2]; at 50.0 µM) | growth inhibition [3, 7] | growth inhibition [3, 8] | growth inhibition ([3]; at 50.0 µM) | growth inhibition [4, 7] | growth inhibition [4, 8] | growth inhibition ([4]; at 50.0 µM) | growth inhibition [5, 7] | growth inhibition [5, 8] | growth inhibition ([5]; at 50.0 µM) | growth inhibition [6, 7] | growth inhibition [6, 8] | growth inhibition ([6]; at 50.0 µM) |
| --- | --- | --- | --- | --- | --- | --- | --- | --- | --- | --- | --- | --- | --- | --- | --- | --- | --- | --- |
| O/N=C(/Cc1nc2cc(Cl)c(Cl)cc2nc1C/C(=N/O)c1ccncc1)c1ccncc1 | 5% | 65% | 82.2% (active) | 11% | 77% (active) | 87.6% (active) | 4% | 55% | 79% (active) | 6% | 68% | 84.5% (active) | 5% | 77% (active) | 74% (active) | 1% | 47% | 89.5% (active) |
| COc1ccccc1C(=O)Nc1ccc(Cl)c(C(=O)OC(C)C)c1 | 16% | 33% | -1.8% | 7% | 20% | 22.2% | 14% | -32% | 70.8% (active) | 14% | 38% | 58.6% | 13% | 47% | 73.2% (active) | 15% | 65% | 28.7% |
| COc1cc(OC)c(/C=C\c2ccnc3ccccc23)c(OC)c1 | 35% | 91% (active) | 81.6% (active) | 32% | 93% (active) | 86.3% (active) | 26% | 96% (active) | 84.7% (active) | 19% | 55% | 37.5% | 22% | 98% (active) | 35% | 41% | 91% (active) | -2.05% |
| CCOC(=O)C(C)(C)C | 0% | 29% | 15.8% | 3% | 16% | -8.2% | 2% | 12% | 14.4% | 0% | 11% | 25.6% | 2% | 29% | 73% (active) | 3% | 16% | 23.3% |
| O=C1CCSC(=S)N1c1ccccc1C(F)(F)F | 7% | 99% (active) | 99.1% (active) | 4% | 99% (active) | 99.5% (active) | 9% | 99% (active) | 99.5% (active) | 7% | 98% (active) | 98.6% (active) | 0% | 99% (active) | 99.2% (active) | 1% | 99% (active) | 99.3% (active) |
| Cc1nc(Nc2ccccc2)sc1C(=O)NNc1ccc([N+](=O)[O-])cc1[N+](=O)[O-] | 19% | 19% | 12.6% | 7% | 7% | 40.2% | -6% | -6% | 60.8% | 14% | 14% | 28.4% | 15% | 15% | 43% | 20% | 20% | 66.2% |
| Oc1cc(Br)cc2cc(Br)cnc12 | 92% (active) | 98% (active) | 84.4% (active) | 89% (active) | 98% (active) | 89.5% (active) | 95% (active) | 98% (active) | 80.5% (active) | 96% (active) | 96% (active) | 84.8% (active) | 92% (active) | 97% (active) | 85.5% (active) | 96% (active) | 98% (active) | 78.3% (active) |
| CNC(=O)OCc1c(COC(=O)NC)c(-c2ccc(Cl)c(Cl)c2)n2c1Cc1ccccc1C2 | -18% | 97% (active) | 88.7% (active) | -21% | 98% (active) | 92.2% (active) | -6% | 85% (active) | 88.8% (active) | 8% | 63% | 90.8% (active) | -23% | 97% (active) | 88.1% (active) | -11% | 97% (active) | 87% (active) |
| CCCN1CSC(=S)N(CCC)C1 | 41% | 92% (active) | 52.5% | 48% | 92% (active) | 77% (active) | 32% | 99% (active) | 80.5% (active) | 66% | 98% (active) | 32.1% | 34% | 100% (active) | 86.2% (active) | 37% | 97% (active) | 72.8% (active) |
| Cc1cc(C)c(O)c(C2CC3CCC2(C)C3(C)C)c1 (stereo not given) | 2% | 87% (active) | 95.6% (active) | 1% | 92% (active) | 95% (active) | 5% | 91% (active) | 95.8% (active) | 4% | 91% (active) | 95.2% (active) | 7% | 92% (active) | 96.5% (active) | -1% | 94% (active) | 95.5% (active) |
